Where a name gives a salt, the structure may show the parent alone.
Assays:
Conditions in all cases: incubation time: 27 h, anaerobic, 37 °C;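 for the amine columns active = adjusted P below 0.05 in both replicates with a change the same way and a mean fold change under 0.8 or over 1.25; inactive = the rest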
[1] = tested on: Clostridium sporogenes DSM 1664; test: growth (OD595) fold change vs plate DMSO controls (fold change (ratio)); higher = more growth
Procedure, shortened: (§1)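 To obtain OD, 595 nm absorbance readings were blank-subtracted, corrected for compound background using 20 µM compound solutions in water, and multiplied by a calibration factor of 5. They came from 96-well mGAM cultures grown anaerobically for 27 h at 37 °C and shaken before reading. Growth is the fold change relative to the median of plate DMSO controls. Two biological replicates were averaged, and fold changes above 1.5 were set to NA.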

Escherichia coli IAI1 [2] = test: as above
Procedure, shortened: as §1

[3] = tested on: Klebsiella aerogenes DSM 30053; test: as above
Procedure, shortened: as §1

[4] = tested on: Ruminococcus gnavus DSM 108212; test: as above
Procedure, shortened: as §1

[5] = tested on: Klebsiella aerogenes DSM 30053; test: fold change of Histamine concentration vs plate DMSO controls (fold change (ratio)); higher = more amine produced, active = hit call of the paper (significant change in both replicates, either direction)
Procedure, shortened: (§2)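 Anaerobic mGAM cultures of four gut bacterial strains were grown at 37 °C for 27 h in 80 µL wells, starting at OD 0.1 before 1:1 dilution. Compounds were at 20 µM final (sweeteners 50 µM). Whole cultures were extracted with cold acetonitrile/methanol containing 0.1% formic acid and centrifuged. Amines were quantified by LC–triple-quadrupole MS (dynamic MRM) against external calibration curves and drift-corrected within batch. Each value is the fold change versus plate DMSO controls, averaged over 2 biological replicates.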

[6] = tested on: Clostridium sporogenes DSM 1664; test: fold change of Tryptamine concentration vs plate DMSO controls (fold change (ratio)); higher = more amine produced, active = hit call of the paper (significant change in both replicates, either direction)
Procedure, shortened: as §2

[7] = tested on: Ruminococcus gnavus DSM 108212; test: as above
Procedure, shortened: as §2

Escherichia coli IAI1 [8] = test: fold change of Putrescine concentration vs plate DMSO controls (fold change (ratio)); higher = more amine produced, active = hit call of the paper (significant change in both replicates, either direction)
Procedure, shortened: as §2

[9] = tested on: Klebsiella aerogenes DSM 30053; test: as above
Procedure, shortened: as §2

Escherichia coli IAI1 [10] = test: fold change of Cadaverine concentration vs plate DMSO controls (fold change (ratio)); higher = more amine produced, active = hit call of the paper (significant change in both replicates, either direction)
Procedure, shortened: as §2

[11] = tested on: Klebsiella aerogenes DSM 30053; test: as above
Procedure, shortened: as §2

[12] = tested on: Ruminococcus gnavus DSM 108212; test: fold change of 2-Phenylethylamine concentration vs plate DMSO controls (fold change (ratio)); higher = more amine produced, active = hit call of the paper (significant change in both replicates, either direction)
Procedure, shortened: as §2

| SMILES | growth [1] | growth (Escherichia coli IAI1 [2]) | growth [3] | growth [4] | fold change of Histamine concentration [5] | fold change of Tryptamine concentration [6] | fold change of Tryptamine concentration [7] | fold change of Putrescine concentration (Escherichia coli IAI1 [8]) | fold change of Putrescine concentration [9] | fold change of Cadaverine concentration (Escherichia coli IAI1 [10]) | fold change of Cadaverine concentration [11] | fold change of 2-Phenylethylamine concentration [12] |
| --- | --- | --- | --- | --- | --- | --- | --- | --- | --- | --- | --- | --- |
| CCN(CC)CCOC(=O)C(c1ccccc1)c1ccccc1 [Adiphenine hydrochloride] (20 µM) | 1.07 | 1.03 | 1.16 | 1 | 0.877 (inactive) | 1.05 (inactive) | 0.977 (inactive) | 1 (inactive) | 0.932 (inactive) | 1.01 (inactive) | 1.03 (inactive) | 0.968 (inactive) |
| O=C1CC2(CCCC2)CC(=O)N1CCCCN1CCN(c2ncccn2)CC1 [Buspirone hydrochloride] (20 µM) | 0.958 | 1.07 | 0.968 | 0.992 | 1.09 (inactive) | 1.05 (inactive) | 1.05 (inactive) | 1.02 (inactive) | 1.01 (inactive) | 1.05 (inactive) | 0.99 (inactive) | 1.05 (inactive) |
| OC[C@H]1O[C@H](O[C@H]2[C@H](O)[C@@H](O)[C@H](O)O[C@@H]2CO)[C@H](O)[C@@H](O)[C@@H]1O [Maltose] (50 µM) | 1 | 1.03 | 1.03 | 1 | 0.966 (inactive) | 0.991 (inactive) | 0.984 (inactive) | 1.02 (inactive) | 0.996 (inactive) | 1.06 (inactive) | 0.999 (inactive) | 1.01 (inactive) |
| CCCOc1ccc(C(=O)OCCN(CC)CC)cc1N [Proparacaine hydrochloride] (20 µM) | 1.19 | 1.08 | 1.14 | 1.03 | 0.892 (inactive) | 1.09 (inactive) | 1.08 (inactive) | 1.13 (inactive) | 0.98 (inactive) | 0.971 (inactive) | 1.04 (inactive) | 1.14 (inactive) |
| CCCC(CCC)C(=O)O [Valproic acid] (20 µM) | 1.23 | 1.01 | 0.99 | 0.931 | 0.977 (inactive) | 1.07 (inactive) | 1.11 (inactive) | 0.943 (inactive) | 0.971 (inactive) | 0.999 (inactive) | 0.999 (inactive) | 1.1 (inactive) |
| Cc1cc(CC(=O)O)n(C)c1C(=O)c1ccc(Cl)cc1 [Zomepirac sodium salt] (20 µM) | 1.21 | 0.969 | 0.981 | 1.13 | 1.05 (inactive) | 0.971 (inactive) | 0.972 (inactive) | 1.04 (inactive) | 1.01 (inactive) | 1.01 (inactive) | 0.984 (inactive) | 0.968 (inactive) |
| Cc1[nH]cnc1CN1CCc2c(c3ccccc3n2C)C1=O [Alosetron hydrochloride] (20 µM) | 1.17 | 0.97 | 1.02 | 1.13 | 0.979 (inactive) | 1.04 (inactive) | 0.996 (inactive) | 0.971 (inactive) | 1.02 (inactive) | 0.945 (inactive) | 1.01 (inactive) | 0.975 (inactive) |
| O=C1[C@@H]2[C@H]3CC[C@H](C3)[C@@H]2C(=O)N1CCCCN1CCN(c2ncccn2)CC1 [Tandospirone] (20 µM) | 0.973 | 1.04 | 1.03 | 1.06 | 0.981 (inactive) | 0.992 (inactive) | 1.01 (inactive) | 0.989 (inactive) | 0.995 (inactive) | 1 (inactive) | 0.997 (inactive) | 1.06 (inactive) |
| CCC1(C)CC(=O)NC1=O (stereo not drawn) [Ethosuximide] (20 µM) | 0.953 | 1 | 1.07 | 0.928 | 0.991 (inactive) | 1.07 (inactive) | 0.992 (inactive) | 1 (inactive) | 0.995 (inactive) | 0.995 (inactive) | 1.03 (inactive) | 1.02 (inactive) |
| NC(=O)C(c1ccccc1)(c1ccccc1)[C@@H]1CCN(CCc2ccc3c(c2)CCO3)C1 [Darifenacin hydrobromide] (20 µM) | 1.04 | 0.975 | 1.02 | 0.96 | 0.873 (inactive) | 1.19 (inactive) | 1.1 (inactive) | 0.943 (inactive) | 1.05 (inactive) | 0.961 (inactive) | 1.15 (inactive) | 1.25 (inactive) |
| Nc1ncnc2c1ncn2[C@@H]1O[C@H](COP(=O)(O)O)[C@@H](O)[C@H]1O [5'-Adenylic acid] (50 µM) | 0.902 | 0.983 | 1.04 | 1.03 | 0.938 (inactive) | 0.951 (inactive) | 1.01 (inactive) | 1.01 (inactive) | 1.03 (inactive) | 0.905 (inactive) | 1 (inactive) | 0.989 (inactive) |
| CCc1cccc(CC)c1NC(=O)CN(CC(=O)O)CC(=O)O [Etifenin] (20 µM) | 1.08 | 1 | 1.08 | 1.1 | 0.925 (inactive) | 1.02 (inactive) | 0.951 (inactive) | 0.998 (inactive) | 1 (inactive) | 0.987 (inactive) | 1.02 (inactive) | 0.924 (inactive) |
| CC(C)[C@H](N)C(=O)OCCOCn1cnc2c(=O)nc(N)[nH]c21 [Valacyclovir hydrochloride] (20 µM) | 1.06 | 0.958 | 0.98 | 0.538 | 1.09 (inactive) | 0.989 (inactive) | 1.02 (inactive) | 0.954 (inactive) | 1.03 (inactive) | 0.987 (inactive) | 0.999 (inactive) | 0.997 (inactive) |
| c1ccc2cc3ccccc3cc2c1 [Anthracene] (20 µM) | 1.03 | 1.04 | 0.993 | 0.985 | 1.03 (inactive) | 1.03 (inactive) | 1.02 (inactive) | 1.01 (inactive) | 0.986 (inactive) | 0.976 (inactive) | 1.02 (inactive) | 0.963 (inactive) |
| CN(Cc1cnc2nc(N)nc(N)c2n1)c1ccc(C(=O)N[C@@H](CCC(=O)O)C(=O)O)cc1 [Amethopterin] (20 µM) | 1.08 | 1.02 | 1.09 | 1.42 | 0.922 (inactive) | 0.975 (inactive) | 0.892 (inactive) | 1 (inactive) | 1 (inactive) | 1 (inactive) | 1.02 (inactive) | 0.832 (inactive) |
| CCCC(=O)Nc1ccc(OCC(O)CNC(C)C)c(C(C)=O)c1 (stereo not drawn) [Acebutolol hydrochloride] (20 µM) | 0.937 | 0.989 | 0.971 | 0.781 | 1.06 (inactive) | 1.03 (inactive) | 1.03 (inactive) | 0.996 (inactive) | 1.01 (inactive) | 0.958 (inactive) | 0.99 (inactive) | 0.985 (inactive) |
| CC1CC(OC(=O)c2ccccc2O)CC(C)(C)C1 (stereo not drawn) [Homosalate] (20 µM) | 1.2 | 0.987 | 0.984 | 1.1 | 1.04 (inactive) | 0.994 (inactive) | 0.952 (inactive) | 1.23 (inactive) | 1 (inactive) | 1 (inactive) | 0.986 (inactive) | 0.922 (inactive) |
| O=C(CO)[C@@H](O)[C@H](O)[C@@H](CO)O[C@H]1O[C@H](CO)[C@@H](O)[C@H](O)[C@H]1O [Leucrose] (50 µM) | 0.936 | 0.999 | 1.01 | 0.99 | 1.02 (inactive) | 1.03 (inactive) | 0.993 (inactive) | 1.05 (inactive) | 1 (inactive) | 1.02 (inactive) | 0.992 (inactive) | 0.968 (inactive) |
| NC(=O)c1cnccn1 [Pyrazinamide] (20 µM) | 0.992 | 1.04 | 1 | 1.12 | 0.957 (inactive) | 1.04 (inactive) | 0.958 (inactive) | 1.01 (inactive) | 1 (inactive) | 0.98 (inactive) | 1.01 (inactive) | 0.906 (inactive) |
| COc1ccc(CN2CCN(C(c3ccc(F)cc3)c3ccc(F)cc3)CC2)c(OC)c1OC [Lomerizine dihydrochloride] (20 µM) | 1.02 | 1.08 | 1.04 | 0.769 | 0.983 (inactive) | 1.08 (inactive) | 0.781 (inactive) | 1.09 (inactive) | 1.01 (inactive) | 0.984 (inactive) | 1.01 (inactive) | 0.87 (inactive) |
| O=C(CO)[C@@H](O)[C@@H](O)[C@H](O)CO [D-Tagatose] (50 µM) | 0.957 | 1.01 | 1.03 | 0.984 | 0.943 (inactive) | 0.991 (inactive) | 0.995 (inactive) | 1.03 (inactive) | 1.02 (inactive) | 1.07 (inactive) | 1.03 (inactive) | 0.992 (inactive) |
| C[C@]12CC[C@H]3[C@@H](CCC4=CC(=O)CC[C@@]43C)[C@@H]1CC[C@@H]2C(=O)CO [Deoxycorticosterone] (20 µM) | 1.18 | 1.09 | 1.02 | 1.11 | 0.959 (inactive) | 0.963 (inactive) | 1.03 (inactive) | 1.25 (inactive) | 0.962 (inactive) | 0.96 (inactive) | 1.03 (inactive) | 1.06 (inactive) |
| Cc1cc(C)nc(NS(=O)(=O)c2ccc(N)cc2)n1 [Sulfamethazine sodium salt] (20 µM) | 1.01 | 0.957 | 0.984 | 0.999 | 1.06 (inactive) | 1.06 (inactive) | 1.04 (inactive) | 0.93 (inactive) | 1.03 (inactive) | 0.986 (inactive) | 0.995 (inactive) | 1.07 (inactive) |
| CO/N=C(\C(=O)N[C@@H]1C(=O)N2C(C(=O)O)=C(COC(C)=O)CS[C@H]12)c1csc(N)n1 [Cefotaxime sodium salt] (20 µM) | 0.00126 | 0.00374 | 0.601 | 0.2 | 0.733 (inactive) | 0.0286 (active) | 0.0769 (active) | 0.143 (active) | 0.729 (inactive) | 0.574 (active) | 1.02 (inactive) | 0.055 (active) |

From the supplement of paper PMC12494721
